Sa RN4220 lethal = growth inhibition of S. aureus RN4220, primary screen, OD600. 330,000 tested, 0.33% active. 16 h. inhibition, % (no concentration beside the values); in the data active = inhibition above about 85%;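 also: plate controls were untreated cells for no effect and reference antibiotic for full effect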
SARS 3CLpro inh = SARS-CoV 3CLpro protease inhibitors, primary screen, biochemical, quenched FRET. 290,000 tested, 0.14% active. Replicase polyprotein 1ab (Severe acute respiratory syndrome coronavirus), P0C6X7. AID 1706, 2009. recombinant SARS-CoV 3CLpro, quenched FRET peptide cleavage. inhibition, % at 6 µM; in the data active = inhibition above about 12%
CCHFV vOTU inh = CCHFV vOTU protease inhibitors, primary screen, biochemical, Pep-AMC substrate, fluorescence; Crimean-Congo hemorrhagic fever virus L polyprotein viral ovarian tumor (vOTU) protease …; inhibition, % at 11.5 µM; 370,000 tested, 0.55% active; in the data active = inhibition above about 30%; also: 0% = vehicle wells with enzyme and 100% = no enzyme wells
ugtP null kill = growth inhibition of ugtP-null S. aureus, primary screen, RN4220 ugtP deletion, OD600 | 16 h | growth inhibition, % (test concentration not listed) | 330,000 tested, 0.54% active | AID 1259309, 2017; in the data active = growth inhibition above about 68%;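 also: plate controls were untreated wells for no effect and antibiotic for full effect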
MazF activator = activators of E. coli MazEF toxin-antitoxin RNase, primary screen, biochemical, fluorescence, uHTS | Endoribonuclease toxin MazF (Escherichia coli (strain K12)), P0AE70 | FAM/BHQ RNA-DNA oligo cleavage fluorescence, 5 h | activation, % at 20 µM | 350,000 tested, 0.32% active | AID 504720, 2011; in the data active = activation above about 50%
Target sequence (P0AE70 whole entry, looked up): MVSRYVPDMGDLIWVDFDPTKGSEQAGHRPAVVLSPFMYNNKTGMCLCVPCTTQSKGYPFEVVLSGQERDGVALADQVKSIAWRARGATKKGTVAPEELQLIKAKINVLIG
Mtb bLac sens = beta-lactam sensitization of Mtb H37Rv, H37Rv; inhibition, % at 25 µM; AID 434955, 2010; M. tuberculosis H37Rv growth with meropenem, percent inhibition; 330,000 tested, 0.27% active; call rule not given here;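 also: growth measured after seven days incubation then overnight dye step; 0% = bacteria only wells and 100% = bacteria with antibiotic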
Numbers without * were called inactive; . = not tested or not shown; + = active, no number. Sampled rows, rich in hits. Any-hit rate of the full collection: about 1.3%.

SMILES	Sa RN4220 lethal	SARS 3CLpro inh	CCHFV vOTU inh	ugtP null kill	MazF activator	Mtb bLac sens
N#Cc1c(NC(=S)NC(=O)Cc2cccs2)sc2c1CCCCC2	-5	-3	4	87*	7	13
Cc1cc(C)nc(NS(=O)(=O)c2ccc(NC(=S)NC(=O)C(C)(C)C)cc2)n1	-1	4	-2	27	6	-4
C=CCOC(Cn1ccnc1)c1ccc(Cl)cc1Cl (configuration not stated)	2	.	8	7	-3	92
COc1ccc(NC(=O)Nc2ccc3c(c2)CCC3)c(OC)c1	-2	3	8	-9	57*	0
C=CCn1cc(/C=C/c2cc[n+](C)cc2)c2ccccc21	4	-13	-1	12	70*	2
CCCOc1ccc(C=c2sc3ncnn3c2=O)cc1	1	.	.	-2	.	.
CCOC(=O)c1ccc(NC(=O)C2(c3ccc(OC)cc3)CCOCC2)cc1	6	-6	-2	0	60*	37
Clc1ccc(COC(Cn2ccnc2)c2ccc(Cl)cc2Cl)c(Cl)c1 (configuration not stated)	100*	0	5	100*	-37	97
CNc1ccc(/C=C(\C#N)C(=O)Nc2ccccn2)cc1[N+](=O)[O-]	4	-8	2	1	141*	3
FC(F)(F)c1ccc(C2C3CN(Cc4ccc(-c5ccccc5)cc4)C(c4ccccc4)C34CC2(c2ccccc2)C4)cc1 (configuration not stated)	4	.	.	0	.	.
CCCNC(=O)c1nnsc1S(=O)c1ccc(Cl)cc1 (configuration not stated)	98*	2	15	100*	7	.
Cc1ccc(Oc2nnc(-c3ccccc3)c3ccccc23)cc1	-1	2	-8	90*	4	22
Cc1c(O)ccc(C=NNc2nc(-c3cccnc3)nc3ccccc23)c1O	13	.	.	9	.	.
CC1=NN(c2ccccc2)C(=O)/C1=C\c1ccc(Oc2ccc([N+](=O)[O-])cc2[N+](=O)[O-])cc1	.	-11	91*	.	-4	6
CCCNC(=O)Cn1c(=O)/c(=C\c2ccc(-c3ccc([N+](=O)[O-])cc3)o2)s/c1=C\C(=O)C(C)(C)C	.	-4	.	.	86*	7
Cc1ccc(NC(=O)CC2S/C(=N/N=C/C=C/c3ccccc3)NC2=O)cc1Cl (configuration not stated)	.	0	5	.	55*	2
COc1cccc2cccc(C=Nn3cnnc3)c12	0	.	.	15	.	.
CCOC(=O)Cn1nc(-c2ccccc2)c2ccccc2c1=O	5	5	-2	5	-1	14
COc1ccc2nc(C)cc(SCC(=O)NNC(=O)COc3ccc(C)cc3)c2c1	3	5	-4	-6	51*	-19
O=C(O)c1cccc(Cn2c(Cl)c(C=NNC(=O)c3ccc(O)cc3)sc2=O)c1	-2	.	.	2	.	.
CCCCCCCCCC(=O)NNC(=O)c1c(O)c2ccccc2n(CCC)c1=O	76	6	-11	90*	11	3
COC(=O)C(Cc1ccc(O)cc1)NC(=O)Cn1ccc(NC(=O)OCc2ccccc2)nc1=O (configuration not stated)	0	.	.	-12	.	.
C[C@]12C=CC(=O)C=C1CCC1C2C(O)C[C@@]2(C)C1CC[C@]2(O)C(=O)CO (some centres not stated)	9	.	.	1	.	.
OCCC1CN(Cc2cccn2-c2ccccn2)CCN1Cc1ccccc1 (configuration not stated)	1	-5	-2	9	598*	-10
CC(=O)OCC1=C(C(=O)O)N2C(=O)C(NC(=O)C(C)Cn3nc(C)c(Cl)c3C)C2SC1 (configuration not stated)	100*	0	-3	101*	-5	18
SMILES	Sa RN4220 lethal	SARS 3CLpro inh	CCHFV vOTU inh	ugtP null kill	MazF activator	Mtb bLac sens
CC12CC(NC(=O)N1c1cccc(C(=O)Nc3ncn[nH]3)c1)c1ccccc1O2 (configuration not stated)	2	1	-1	3	59*	-9
CCOc1cccc(C(=O)NC(=S)Nc2ccccc2)c1	4	5	7	-5	5	12
N=C1/C(=C/c2cccs2)C(=O)N=C2SN=C(SCc3ccccc3)N12	83	-1	14	83*	-11	-2
Cc1cc(C)cc(Nc2nc3ccccc3c(=O)[nH]2)c1	4	1	1	-4	9	3
Cn1nnnc1SCC1=C(C(=O)O)N2C(=O)C(NC(=O)C3CC3c3ccccc3)C2SC1 (configuration not stated)	100*	-4	10	100*	1	-2
Cc1ccc(C=NNC(=O)C(C)NC(=O)c2ccccc2)cc1 (configuration not stated)	-2	.	.	-2	.	.
O=C1c2cccc(O)c2C(=O)c2c(O)cccc21	.	0	.	.	.	73
Cc1cc(C=Nn2cnnc2)c(C)n1-c1ccc(Cl)cc1	9	.	.	-2	.	.
Cn1c(SCC(=O)Nc2nc3ccccc3s2)nnc1-c1ccccc1	0	4	6	9	-3	15
CC1OC(n2cc(F)c(=O)[nH]c2=O)C(O)C1O (configuration not stated)	76	.	.	97*	.	.
CC1=CC(=C(C#N)c2nc3ccccc3s2)C=C(C)N1Cc1ccco1	-4	-7	0	-13	605*	-5
CC(C)(C)C(=O)c1sc2nc(-c3cccs3)cc(C(F)(F)F)c2c1N	-2	0	-36	13	+	-11
Cc1ccc(C(=O)ONc2ccc(N=O)cc2)cc1	1	-2	5	100*	11	99
Cc1cc(/C=C2\C(=O)NC(=O)N(Cc3ccccc3)C2=O)c(C)n1C1CC1	2	3	-3	6	725*	9
O=C(Nc1nnc(-c2ccc3c(c2)CCCC3)o1)c1c(F)cccc1F	7	0	-2	12	-10	94
O=C(CNC(=O)c1ccccc1)NCCCSc1ccccc1	-1	.	-9	7	8	2
CCOc1ccc(/C=C2/SC(=O)NC2=S)cc1	66	-15	7	100*	-7	2
CCOC(=O)C1Oc2ccccc2C(c2ccc(OC)cc2)=C1C(=O)OC (configuration not stated)	4	.	12	34	3	.
COc1ccc(C(=O)NC(=S)Nc2ccc(N3CCN(C(C)=O)CC3)cc2)cc1[N+](=O)[O-]	4	2	4	99*	10	0
O=C1c2cc(Cl)ccc2-c2c(O)cc(Cl)cc21	100*	.	4	100*	5	.
CCCCCCNC(=O)c1cccc(-c2ccc(C)c3ccccc23)n1	-4	0	8	90*	-4	5
CCN1C(=O)/C(=C2/SC(C)=C(C)N2CC)SC1=S	5	-8	-4	0	76*	3
N#Cc1c(N2CCCC2)nc(N)c2c(N)nc(N3CCCC3)cc12	8	-5	72*	-23	21	5
CCCCCn1c2c(c(=N)c3ccccc31)CCC2	3	-4	-1	5	-3	-8
Cc1c(C=NNC(=O)c2ccc(O)cc2)c2ccccn2c1C(=O)c1ccc(F)cc1	-2	.	.	-4	.	.
CNC(=S)NN=Cc1c(Cl)cccc1Cl	0	.	.	0	.	.
